Compound activity from PubChem BioAssay.
KB-3-1 cytotox = kills parental KB-3-1 adenocarcinoma cells; KB-3-1 viability, CellTiter-Glo ATP luminescence, 72 h; Potency, µM (doses to about 46.1 µM), hits mostly cytotoxic; 1.4% of 400,000 active; AID 1347075; note: % is set by controls: 0 for no effect and ±100 for the full control effect; nearly all actives have a fitted effect of over 60% in size
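Cells are dispensed, compounds pinned in, plates held at 37 °C for 72 h, then CellTiter-Glo is added and luminescence read after 10 minutes. Cell line: parental KB-3-1 in phenol-red-free DMEM, 10% FBS.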
PTAP TSG101 blk = blocks PTAP/TSG101 interaction to inhibit HIV-1 budding | Fluorescence polarization, FITC-PTAP peptide / Tsg101 binding | 340,000 tested, under 10 active | Potency, µM (highest dose often 115 µM), for the others: at the highest dose activity change, negative = inhibition, most hits filed as inhibitors; active = well fitted inhibition curve with a large enough effect in the main read-out, with a control signal flat, not every such curve was filed as active; inconclusive = small, poorly fitted or top-dose-only effect, or effect the other way, or a change in a side signal; inactive = no such curve, though single readings can be large or run the other way; note: % of control where 0% means no effect
Target sequence (Q99816 whole entry, looked up): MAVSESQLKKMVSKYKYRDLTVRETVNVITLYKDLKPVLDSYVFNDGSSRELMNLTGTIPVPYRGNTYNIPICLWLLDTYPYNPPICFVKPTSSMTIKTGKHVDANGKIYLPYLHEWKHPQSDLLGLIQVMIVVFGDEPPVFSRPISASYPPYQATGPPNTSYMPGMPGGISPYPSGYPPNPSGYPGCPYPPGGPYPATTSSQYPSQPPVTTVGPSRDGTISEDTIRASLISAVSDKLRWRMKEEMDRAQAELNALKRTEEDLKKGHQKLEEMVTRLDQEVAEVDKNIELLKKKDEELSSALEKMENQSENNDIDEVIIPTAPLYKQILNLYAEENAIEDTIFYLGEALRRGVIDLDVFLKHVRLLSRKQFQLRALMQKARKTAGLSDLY
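FP read-out: FITC-PTAP peptide, 50 nM final, binding Tsg101 binding domain, 10 uM final; 20 min, r.t.; 10 mM HEPES pH 7.5, 0.15 M NaCl, 0.01% Tween 20, 3 mM EDTA, 0.1 mM TCEP.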
SW480 rereplic = inducers of DNA re-replication in SW480 colon cancer cells | Potency, µM (titrated, usually from 46.1 µM), for inactives: top-dose re-replication activation, usual class: activators | 1.8% of 340,000 active | SW480 DNA re-replication, Hoechst DNA content imaging, 48 h | AID 624297; note: % of control where 0% means no effect; nearly all actives have a fitted effect of over 55% in size
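Hoechst fluorescence of nuclei (405 nm excitation, 500-530 nm emission) measured by plate-scanning imager after 48 hr compound exposure at 37 C; re-replication scored as increased number of nuclei with elevated intensity.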
KB-V1 cytotox = kills drug-selected multidrug resistant KB-V1 cells; KB-V1 MDR cells viability, CellTiter-Glo, 72 h; Potency, µM (series often up to 46.1 µM), most hits filed as cytotoxic; 3.4% of 400,000 active; AID 1347076; note: % is set by controls: 0 for no effect and ±100 for the full control effect; nearly all actives have a fitted effect of over 60% in size
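Cells of the MDR subline KB-V1 are plated, dosed with compound at multiple concentrations, and incubated 72 h at 37 degrees C; CellTiter-Glo is then added and luminescence read after 10 min.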
PINK1 modulator = changes PINK1 expression | PINK1 immunofluorescence, high-content cytometry, 24 h | 0.2% of 410,000 active | Potency, µM (series often up to 76.6 µM), without a hit: at the top dose activation (PINK1 increase), hits mostly activators; active = well fitted activation curve with a large enough effect; inconclusive = small, poorly fitted or top-dose-only effect; cell line not stated here; note: % of control where 0% means no effect; nearly all actives have a fitted effect of over 65% in size
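A stable cell line was treated with compounds at 5 concentrations for 24 hours, with CCCP as control. PINK1 levels and mitochondrial localization were measured by immunofluorescence with mitochondrial, cell and nuclear markers after fixation, read by laser-scanning cytometry.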
MCF10A rerep = induces DNA re-replication in MCF 10a normal breast cells | MCF 10A DNA re-replication, Hoechst nuclear intensity, 48 h | 2.9% of 350,000 active | Potency, µM (series often up to 46.1 µM), without a hit: at the top dose activity, positive = re-replication, actives largely listed as activators | AID 624296; note: % of control where 0% means no effect; nearly all actives have a fitted effect of over 50% in size
An asterisk follows results filed as active; [ ] = another dose, or the depositor's remark. Hits are enriched below; roughly 6.8% of the tested compounds scored in any of these assays. Unless noted, calls come from the whole dose curve; as a rule, active = well fitted curve in the direction sought with a large enough effect; inconclusive = small, poorly fitted or top-dose-only effect, or another doubt; inactive = no such curve, though single readings can be large; an effect the other way counts as inactive or inconclusive. Potency is the fitted concentration of half-maximal effect.

Results for COc1ccc(C)cc1NC(=O)CN(C)S(=O)(=O)c1cccs1 ?
KB-3-1 cytotox: inactive; PTAP TSG101 blk: 0%; SW480 rereplic: -3%; KB-V1 cytotox: inconclusive; PINK1 modulator: -2%; MCF10A rerep: 0%

Results for N=c1n(CCN2CCCCC2)c2ccccc2n1CC(O)c1cccc(Br)c1 (stereo not given) ?
KB-3-1 cytotox: inconclusive; PTAP TSG101 blk: -7%; SW480 rereplic: inconclusive; KB-V1 cytotox: inconclusive; PINK1 modulator: -1%; MCF10A rerep: inconclusive

Results for Cn1nc(-c2ccc(N3CCCCC3)c(NC(=O)c3ccco3)c2)c2ccccc2c1=O ?
KB-3-1 cytotox: 8.2µM*; PTAP TSG101 blk: -11%; SW480 rereplic: -3%; KB-V1 cytotox: inconclusive; PINK1 modulator: 17%; MCF10A rerep: inconclusive

How did CC(C)c1c(C(=O)NCc2cccnc2)cnn1-c1nccc(-c2cccs2)n1 do in these assays?
PINK1 modulator: 0%

Results for Cc1ccc(Nc2nc(C(N)=O)c(NC(=O)c3ccccc3Br)s2)cc1 ?
PINK1 modulator: 5%

How did CCC(C)NC(=O)Cn1c(=O)ccc2cc(S(=O)(=O)N3CCCC3)ccc21 (stereo not given) do in these assays?
KB-3-1 cytotox: inactive; KB-V1 cytotox: inactive; PINK1 modulator: -6%

How did CCc1ccc(-n2nc(CO)c(C(=O)NCc3ccccc3OC)n2)cc1 do in these assays?
PINK1 modulator: -1%

What do the screens show for `CCc1nc(SCC(=O)N2CC(=O)Nc3ccccc32)c2c(C)c(C)sc2n1`?
KB-3-1 cytotox: inactive; PTAP TSG101 blk: -9%; SW480 rereplic: 18%; KB-V1 cytotox: inactive; PINK1 modulator: 3%[38.3 µM]; MCF10A rerep: 17%

Results for Cn1nnnc1SCCCNCc1ccccc1OCc1ccccc1F ?
KB-3-1 cytotox: inactive; KB-V1 cytotox: inactive; PINK1 modulator: 0%

Results for Cc1cc(C)n(-c2nnc3n2N=C(c2c[nH]c4ccccc24)CS3)n1 ?
KB-3-1 cytotox: 7.3µM*; PTAP TSG101 blk: -3%; SW480 rereplic: inconclusive; KB-V1 cytotox: inconclusive; PINK1 modulator: 3%; MCF10A rerep: inconclusive

Results for Cc1cc(C(C)(C)C)ccc1OCCCCN1CCCC1 ?
KB-3-1 cytotox: inactive; PTAP TSG101 blk: 0%; SW480 rereplic: 4%; KB-V1 cytotox: inactive; PINK1 modulator: 1%; MCF10A rerep: 13µM*

How did O=C(c1csc(Nc2ccccc2Cl)n1)N1CCCC1 do in these assays?
KB-3-1 cytotox: inactive; PTAP TSG101 blk: 1%; SW480 rereplic: -1%; KB-V1 cytotox: 21µM*; PINK1 modulator: 2%; MCF10A rerep: -2%

Results for COc1ccc(COc2cc(-c3cccc(OC)c3)nc3ccc(NC(=O)C(C)C)cc23)cc1 ?
KB-3-1 cytotox: 2.6µM*; PTAP TSG101 blk: 0%; SW480 rereplic: 15µM*; KB-V1 cytotox: inconclusive; PINK1 modulator: 6%; MCF10A rerep: inconclusive

How did COc1coc(/C=C/C(=O)O)cc1=O do in these assays?
KB-3-1 cytotox: inactive; PTAP TSG101 blk: 1%; SW480 rereplic: 1.5µM*; KB-V1 cytotox: inactive; PINK1 modulator: 1%; MCF10A rerep: -1%

What do the screens show for `COCCn1c(SCc2csc(-c3ccccc3)n2)nc2ccccc21`?
KB-3-1 cytotox: 16µM*; PTAP TSG101 blk: -2%; SW480 rereplic: 3%; KB-V1 cytotox: 8.2µM*; PINK1 modulator: 2%[38.3 µM]; MCF10A rerep: -3%

What do the screens show for `COc1ccccc1CNC(=O)CCc1c(C)c2cc3c(C)coc3cc2oc1=O`?
KB-3-1 cytotox: inactive; KB-V1 cytotox: inactive; PINK1 modulator: -1%

What do the screens show for `COc1ncc2nc(-c3cc(F)cc(F)c3)c(=O)n(C[C@H]3CCCO3)c2n1`?
PINK1 modulator: 0%

Results for CCc1ncn(CCc2ccccc2OC)c1C(C)C ?
KB-3-1 cytotox: inconclusive; KB-V1 cytotox: inconclusive; PINK1 modulator: 3%

What do the screens show for `CCCCCCCc1ccc(-c2ccc(O)cc2)nc1`?
KB-3-1 cytotox: inactive; PTAP TSG101 blk: 2%; SW480 rereplic: -3%; KB-V1 cytotox: inactive; PINK1 modulator: 9%; MCF10A rerep: inconclusive

Results for COc1ccc2c(-c3ccccc3)cc3nnnn3c2c1 ?
KB-3-1 cytotox: inactive; PTAP TSG101 blk: -8%; SW480 rereplic: 132%; KB-V1 cytotox: inactive; PINK1 modulator: -5%[38.3 µM]; MCF10A rerep: 2.6µM*

Results for Cc1c(Cl)c([N+](=O)[O-])nn1CCCC(=O)Nc1cccnc1 ?
KB-3-1 cytotox: inactive; PTAP TSG101 blk: -6%; SW480 rereplic: 1%; KB-V1 cytotox: inconclusive; PINK1 modulator: 2%; MCF10A rerep: 2%

How did COCCNC(=S)N1CCN(c2cccc(C)c2C)CC1 do in these assays?
KB-3-1 cytotox: inactive; PTAP TSG101 blk: 1%; SW480 rereplic: -1%; KB-V1 cytotox: 21µM*; PINK1 modulator: 1%; MCF10A rerep: 11%

What do the screens show for `COC(=O)c1ccc(Cn2c(O)c(N=NC(N)=S)c3ccccc32)o1`?
KB-3-1 cytotox: inactive; PTAP TSG101 blk: -1%; SW480 rereplic: 23µM*; KB-V1 cytotox: inactive; PINK1 modulator: 0%; MCF10A rerep: 1%

Results for CC(NC(=O)/C(C#N)=C/c1ccc([N+](=O)[O-])o1)c1ccccc1 (stereo not given) ?
KB-3-1 cytotox: inconclusive; PTAP TSG101 blk: -1%; SW480 rereplic: 3.7µM*; KB-V1 cytotox: inactive; PINK1 modulator: 3%; MCF10A rerep: 3.7µM*

Results for Clc1ccc(-n2cccc2CN2CCOc3ccc(CN4CCOCC4)cc3C2)nc1 ?
PINK1 modulator: 0%

What do the screens show for `CCCNC(=O)C/C(C)=N/NC(=O)COc1ccc(C)cc1Br`?
KB-3-1 cytotox: inactive; PTAP TSG101 blk: -6%; SW480 rereplic: -5%; KB-V1 cytotox: inconclusive; PINK1 modulator: 11%; MCF10A rerep: 4%

Results for CC1CCc2c(sc3[nH]c(=S)n(C)c(=O)c23)C1 (stereo not given) ?
KB-3-1 cytotox: inactive; PTAP TSG101 blk: -1%; SW480 rereplic: 10µM*; KB-V1 cytotox: inactive; PINK1 modulator: 2%; MCF10A rerep: 21%

Results for Cc1ccc(NC(=O)c2c(C)oc3ncn(CC(C)C)c(=O)c23)nc1 ?
KB-3-1 cytotox: inactive; KB-V1 cytotox: inactive; PINK1 modulator: -1%
